Reference: PubChem BioAssay (EPA / NIEHS)
Records with an inconclusive call do not appear. Activity calls are given as the source filed them. How the source made its calls: active means hit-call score of the fitted dose curve at least 0.9, where 1 is the maximum; inconclusive means response in the unintended direction; inactive means score below 0.9.

Experiments:
[1] = biological target: bovine Estrogen Receptor (ER), ESR1 (gene 407238) (UniProt P49884); test: NVS_NR_bER: NovaScreen (NVS) Nuclear Receptor Binding Assay for bovine Estrogen Receptor (ER) (AID 2283345);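 further: actives lower the bound radioligand count which means they displace the ER ligand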
Outline: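 Cell-free radioligand binding with bovine uterine membrane extracts, read 18 hours after dosing by scintillation counting. Loss of signal versus DMSO baseline indicates displacement. Primary screen run in duplicate at 25 uM, actives followed in concentration series.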

[2] = biological target: Estrogen receptor (Homo sapiens) (UniProt P03372); test: NVS_NR_hER: NovaScreen (NVS) Nuclear Receptor Binding Assay for human Estrogen Receptor (ER) (AID 2283348)
Outline: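 Radiodetection of ligand displacement in a lysate-based, cell-free format using MCF7 extracts, read at 18 hours. Duplicate 25 uM primary testing, then concentration series for actives.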

[3] = biological target: chimpanzee Androgen Receptor (AR), AR (gene 747460) (UniProt O97775); test: NVS_NR_cAR: NovaScreen (NVS) Nuclear Receptor Binding Assay for chimpanzee Androgen Receptor (AR) (AID 2283346);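 further: radioligand displacement from AR measured by scintillation counting in a cell-free assay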
Outline: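 Cell-free radioligand displacement using receptor protein extracted from Sf9/Sf21 cells; bound radioligand measured by scintillation counting 72 hours after chemical dosing. Loss of signal versus DMSO baseline indicates binding; primary screen single-concentration in duplicate at 25 uM, actives followed in concentration series.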

[4] = biological target: Estrogen receptor (Homo sapiens) (UniProt P03372); test: OT_ER_ERaERa_1440: Odyssey Thera (OT) 24-hour HEK293T Protein-Complementation Assay for Estrogen Receptor-alpha/-alpha Homodimer (AID 2283349);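 further: hits raise fluorescence above DMSO for agonists and antagonists alike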
Outline: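 Stably transfected HEK293T; ERα LBD homodimer PCA. 24 h dosing, fluorescence intensity read, gain-of-signal vs DMSO.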

[5] = biological target: Estrogen receptor (Homo sapiens) (UniProt P03372); test: OT_ER_ERaERa_0480: Odyssey Thera (OT) 8-hour HEK293T Protein-Complementation Assay for Estrogen Receptor-alpha/-alpha Homodimer (AID 2283351);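 further: rise in fluorescence from reassembled reporter fragments on ERα LBD homodimer in nucleus or whole cell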
Outline: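 Cells were treated for 8 hours, then imaged on a laser scanning plate cytometer. Complementation of reporter fragments fused to the human ERα ligand-binding domain (residues 310-547) in HEK293T gave fluorescence, and gain of signal over vehicle was fitted.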

[6] = biological target: rat Mineralocorticoid Receptor (MR), Nr3c2 (gene 25672) (UniProt P22199); test: NVS_NR_rMR: NovaScreen (NVS) Nuclear Receptor Binding Assay for rat Mineralocorticoid Receptor (MR) (AID 2283355)
Outline: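 Single-concentration duplicate screen (25 uM) of radioligand binding in adrenalectomized rat brain supernatant; scintillation detection 24 h after dosing. Positive and negative controls ran on each plate, and confirmed actives went to concentration-response.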

[7] = system: guinea pig Histamine Receptor (H2), gene 100729734; test: NVS_GPCR_gH2: NovaScreen (NVS) G Protein-Coupled Receptor Assay for guinea pig Histamine Receptor (H2) (AID 2283342)
Outline: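 Guinea pig striatal membrane preparation with specific radioligand; bound counts measured by filtration and scintillation 1 h post-dosing, DMSO as baseline. Chemicals passing a 25 uM duplicate screen were titrated to a 50 uM maximum.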

[8] = biological target: Androgen Receptor/SRC-1 Co-activator, AR (gene 367) (UniProt P10275); test: OT_AR_ARSRC1_0960: Odyssey Thera (OT) 16-hour HEK293T Protein-Complementation Assay for Androgen Receptor/SRC-1 Co-activator (AID 2283353);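 further: actives raise the signal above DMSO so potency reflects increased AR and SRC-1 complex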
Outline: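 Stable HEK293T line carries AR and SRC-1 each linked to a Venus fragment; chemicals are applied for 16 h, cells imaged at two wavelengths, and the 488 nm nucleus/cytoplasm ratio is taken as the signal, rising relative to DMSO.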

[9] = biological target: Androgen Receptor/SRC-1 Co-activator, AR (gene 367) (UniProt P10275); test: OT_AR_ARSRC1_0480: Odyssey Thera (OT) 8-hour HEK293T Protein-Complementation Assay for Androgen Receptor/SRC-1 Co-activator (AID 2283354);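 further: hits raise the complementation signal above DMSO so AC50 marks enhancers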
Outline: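 After 8 h dosing, stably expressing HEK293T cells with split-Venus AR/SRC-1 fusions were imaged (488, 635nm). The 488nm N/C ratio per image gave the endpoint, analysed in the positive direction against DMSO.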

[10] = biological target: Estrogen receptor (Homo sapiens) + Estrogen receptor beta (Homo sapiens) (UniProt P03372+Q92731); test: OT_ER_ERaERb_1440: Odyssey Thera (OT) 24-hour HEK293T Protein-Complementation Assay for Estrogen Receptor-alpha/-beta Homodimer (AID 2283356);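 further: heteromer of ER alpha and ER beta binding domains; hits raise reporter fluorescence and both agonists and antagonists give an increase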
Outline: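 Heterodimerisation of ERα (aa 310-547) and ERβ (aa 263-489) ligand binding domains was tracked as fluorescence gain in stably transfected HEK293T cells following 24 h dosing, normalised to DMSO controls.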

[11] = biological target: Estrogen receptor beta (Homo sapiens) (UniProt Q92731); test: OT_ER_ERbERb_0480: Odyssey Thera (OT) 8-hour HEK293T Protein-Complementation Assay for Estrogen Receptor-beta/-beta Homodimer (AID 2283357);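 further: active means signal gain over DMSO baseline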
Outline: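 Fluorescence gain from complemented reporter fragments on ER-beta LBD homodimer in HEK293T was quantified against DMSO controls after 8 h treatment, fixation in 4% formaldehyde and Draq5 staining.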

[12] = biological target: human Peroxisome Proliferator-activated Receptor alpha (PPARa), PPARA (gene 5465) (UniProt Q07869); test: NVS_NR_hPPARa: NovaScreen (NVS) Nuclear Receptor Binding Assay for human Peroxisome Proliferator-activated Receptor alpha (PPARa) (AID 2283359);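 further: activity means loss of TR-FRET signal versus DMSO baseline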
Outline: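 One-hour incubation, cell-free extracted protein, TR-FRET binding readout; signal loss vs DMSO scored. Screen: 25 uM duplicates, confirmatory dose series for actives.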

[13] = system: NCBI gene 100848466; test: NVS_NR_bPR: NovaScreen (NVS) Nuclear Receptor Binding Assay for bovine Progextron Receptor (PR) (AID 2283343)
Outline: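 Steps: bovine uterine membranes were dosed with chemical alongside radioligand, incubated 18 hours, then radiodetected by scintillation counting. Initial testing used 25 uM in duplicate; confirmed actives were rerun as concentration series.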

bovine Estrogen Receptor (ER), ESR1 (gene 407238), sequence (P49884 whole entry, looked up): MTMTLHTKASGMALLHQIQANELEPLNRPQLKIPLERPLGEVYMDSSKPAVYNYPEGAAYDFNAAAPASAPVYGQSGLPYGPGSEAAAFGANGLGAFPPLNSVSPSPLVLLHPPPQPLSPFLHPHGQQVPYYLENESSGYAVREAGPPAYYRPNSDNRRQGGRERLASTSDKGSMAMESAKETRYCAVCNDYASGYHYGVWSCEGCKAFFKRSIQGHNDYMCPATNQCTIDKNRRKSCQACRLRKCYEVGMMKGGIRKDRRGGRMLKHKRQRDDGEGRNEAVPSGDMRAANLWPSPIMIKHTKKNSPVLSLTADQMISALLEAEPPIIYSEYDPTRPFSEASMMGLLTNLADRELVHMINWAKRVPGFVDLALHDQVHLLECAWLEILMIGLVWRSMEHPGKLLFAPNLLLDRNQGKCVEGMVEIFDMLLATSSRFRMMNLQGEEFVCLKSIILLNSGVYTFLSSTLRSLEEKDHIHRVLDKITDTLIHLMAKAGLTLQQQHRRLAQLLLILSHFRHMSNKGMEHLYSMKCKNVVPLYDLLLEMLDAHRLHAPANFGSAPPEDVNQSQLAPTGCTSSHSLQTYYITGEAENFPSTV
Estrogen receptor (Homo sapiens), sequence (P03372 whole entry, looked up, the tested form may be a part): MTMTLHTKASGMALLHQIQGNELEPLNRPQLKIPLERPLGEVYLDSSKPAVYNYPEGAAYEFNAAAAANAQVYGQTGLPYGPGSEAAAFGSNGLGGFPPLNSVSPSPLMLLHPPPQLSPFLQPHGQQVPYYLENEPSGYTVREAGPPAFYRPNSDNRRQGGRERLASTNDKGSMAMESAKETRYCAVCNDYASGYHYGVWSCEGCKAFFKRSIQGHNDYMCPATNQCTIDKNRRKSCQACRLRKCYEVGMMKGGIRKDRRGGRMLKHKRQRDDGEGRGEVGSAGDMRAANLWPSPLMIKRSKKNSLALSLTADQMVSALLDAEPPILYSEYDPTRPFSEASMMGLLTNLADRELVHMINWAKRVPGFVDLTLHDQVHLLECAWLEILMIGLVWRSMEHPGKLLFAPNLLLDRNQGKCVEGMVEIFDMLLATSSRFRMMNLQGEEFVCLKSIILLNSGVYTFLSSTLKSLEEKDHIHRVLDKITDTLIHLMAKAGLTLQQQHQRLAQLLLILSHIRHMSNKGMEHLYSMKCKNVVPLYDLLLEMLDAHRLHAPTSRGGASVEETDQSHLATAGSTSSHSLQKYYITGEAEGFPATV
Estrogen receptor (Homo sapiens) + Estrogen receptor beta (Homo sapiens), sequence (P03372 whole entry, looked up, the tested form may be a part): as above
Estrogen receptor (Homo sapiens) + Estrogen receptor beta (Homo sapiens), sequence (Q92731 whole entry, looked up, the tested form may be a part): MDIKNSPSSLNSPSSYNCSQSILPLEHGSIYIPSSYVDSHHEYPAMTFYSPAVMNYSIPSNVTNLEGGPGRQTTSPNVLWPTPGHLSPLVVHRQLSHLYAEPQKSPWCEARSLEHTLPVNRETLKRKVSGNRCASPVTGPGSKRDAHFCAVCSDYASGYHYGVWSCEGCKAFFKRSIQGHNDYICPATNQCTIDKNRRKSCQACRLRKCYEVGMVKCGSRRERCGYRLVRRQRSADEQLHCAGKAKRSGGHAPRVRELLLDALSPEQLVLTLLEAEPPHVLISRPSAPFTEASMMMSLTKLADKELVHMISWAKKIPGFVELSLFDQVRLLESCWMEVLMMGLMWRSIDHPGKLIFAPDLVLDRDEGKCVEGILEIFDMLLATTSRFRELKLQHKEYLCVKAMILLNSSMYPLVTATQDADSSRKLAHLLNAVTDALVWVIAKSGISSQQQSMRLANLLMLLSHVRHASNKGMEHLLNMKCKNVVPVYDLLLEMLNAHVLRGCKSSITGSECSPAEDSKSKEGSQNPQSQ
Androgen Receptor/SRC-1 Co-activator, AR (gene 367), sequence (P10275 whole entry, looked up, the tested form may be a part): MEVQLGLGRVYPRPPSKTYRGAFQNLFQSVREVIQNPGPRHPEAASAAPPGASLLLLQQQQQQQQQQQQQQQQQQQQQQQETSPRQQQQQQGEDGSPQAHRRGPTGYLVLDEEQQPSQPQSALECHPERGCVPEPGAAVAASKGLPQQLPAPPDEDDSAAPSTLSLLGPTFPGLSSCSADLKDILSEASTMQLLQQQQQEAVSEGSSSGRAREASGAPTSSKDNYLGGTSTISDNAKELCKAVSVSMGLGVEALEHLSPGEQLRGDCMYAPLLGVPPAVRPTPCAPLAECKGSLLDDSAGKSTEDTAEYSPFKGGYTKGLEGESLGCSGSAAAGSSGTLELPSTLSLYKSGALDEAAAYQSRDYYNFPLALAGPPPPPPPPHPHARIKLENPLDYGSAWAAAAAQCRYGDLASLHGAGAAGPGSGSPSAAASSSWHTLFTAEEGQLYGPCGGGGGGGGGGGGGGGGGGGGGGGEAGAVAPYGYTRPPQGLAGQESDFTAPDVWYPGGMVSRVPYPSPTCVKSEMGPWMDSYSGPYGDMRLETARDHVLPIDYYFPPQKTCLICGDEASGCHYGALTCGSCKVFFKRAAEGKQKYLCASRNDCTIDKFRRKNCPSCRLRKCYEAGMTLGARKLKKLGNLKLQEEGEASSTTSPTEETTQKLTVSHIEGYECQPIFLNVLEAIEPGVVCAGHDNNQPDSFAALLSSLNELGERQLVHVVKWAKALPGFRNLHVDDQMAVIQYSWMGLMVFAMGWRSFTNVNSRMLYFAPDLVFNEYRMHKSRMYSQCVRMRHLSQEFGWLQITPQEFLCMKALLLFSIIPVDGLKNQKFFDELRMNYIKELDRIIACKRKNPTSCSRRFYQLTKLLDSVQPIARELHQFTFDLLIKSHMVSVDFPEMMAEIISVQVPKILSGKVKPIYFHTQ
Estrogen receptor beta (Homo sapiens), sequence (Q92731 whole entry, looked up, the tested form may be a part): as the sequence (Q92731 whole entry, looked up, the tested form may be a part) above
chimpanzee Androgen Receptor (AR), AR (gene 747460), sequence (O97775 whole entry, looked up): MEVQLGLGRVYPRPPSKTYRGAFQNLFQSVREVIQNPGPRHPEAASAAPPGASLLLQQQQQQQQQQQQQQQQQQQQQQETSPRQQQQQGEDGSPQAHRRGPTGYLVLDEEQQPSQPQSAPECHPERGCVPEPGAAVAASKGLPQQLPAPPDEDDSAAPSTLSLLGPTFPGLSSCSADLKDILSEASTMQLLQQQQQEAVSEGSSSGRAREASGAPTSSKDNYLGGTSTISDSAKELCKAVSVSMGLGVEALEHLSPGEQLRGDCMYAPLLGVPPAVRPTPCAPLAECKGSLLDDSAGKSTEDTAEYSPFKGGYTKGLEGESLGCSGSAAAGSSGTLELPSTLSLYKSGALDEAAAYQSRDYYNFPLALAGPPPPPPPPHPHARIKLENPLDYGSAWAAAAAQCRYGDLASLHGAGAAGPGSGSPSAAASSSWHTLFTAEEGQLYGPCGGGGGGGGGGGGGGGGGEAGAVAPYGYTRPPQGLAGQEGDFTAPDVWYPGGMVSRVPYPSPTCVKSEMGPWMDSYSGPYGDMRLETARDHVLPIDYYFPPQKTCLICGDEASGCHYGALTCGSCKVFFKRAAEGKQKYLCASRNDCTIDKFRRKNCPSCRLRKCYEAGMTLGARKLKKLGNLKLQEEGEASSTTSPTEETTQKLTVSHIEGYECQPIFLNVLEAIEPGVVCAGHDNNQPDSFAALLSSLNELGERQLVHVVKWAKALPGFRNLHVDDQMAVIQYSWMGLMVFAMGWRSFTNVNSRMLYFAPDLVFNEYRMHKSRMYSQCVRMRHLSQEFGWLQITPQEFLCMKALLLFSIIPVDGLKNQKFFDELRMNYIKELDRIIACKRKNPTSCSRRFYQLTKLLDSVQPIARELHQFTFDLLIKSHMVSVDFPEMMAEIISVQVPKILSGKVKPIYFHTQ
rat Mineralocorticoid Receptor (MR), Nr3c2 (gene 25672), sequence (P22199 whole entry, looked up): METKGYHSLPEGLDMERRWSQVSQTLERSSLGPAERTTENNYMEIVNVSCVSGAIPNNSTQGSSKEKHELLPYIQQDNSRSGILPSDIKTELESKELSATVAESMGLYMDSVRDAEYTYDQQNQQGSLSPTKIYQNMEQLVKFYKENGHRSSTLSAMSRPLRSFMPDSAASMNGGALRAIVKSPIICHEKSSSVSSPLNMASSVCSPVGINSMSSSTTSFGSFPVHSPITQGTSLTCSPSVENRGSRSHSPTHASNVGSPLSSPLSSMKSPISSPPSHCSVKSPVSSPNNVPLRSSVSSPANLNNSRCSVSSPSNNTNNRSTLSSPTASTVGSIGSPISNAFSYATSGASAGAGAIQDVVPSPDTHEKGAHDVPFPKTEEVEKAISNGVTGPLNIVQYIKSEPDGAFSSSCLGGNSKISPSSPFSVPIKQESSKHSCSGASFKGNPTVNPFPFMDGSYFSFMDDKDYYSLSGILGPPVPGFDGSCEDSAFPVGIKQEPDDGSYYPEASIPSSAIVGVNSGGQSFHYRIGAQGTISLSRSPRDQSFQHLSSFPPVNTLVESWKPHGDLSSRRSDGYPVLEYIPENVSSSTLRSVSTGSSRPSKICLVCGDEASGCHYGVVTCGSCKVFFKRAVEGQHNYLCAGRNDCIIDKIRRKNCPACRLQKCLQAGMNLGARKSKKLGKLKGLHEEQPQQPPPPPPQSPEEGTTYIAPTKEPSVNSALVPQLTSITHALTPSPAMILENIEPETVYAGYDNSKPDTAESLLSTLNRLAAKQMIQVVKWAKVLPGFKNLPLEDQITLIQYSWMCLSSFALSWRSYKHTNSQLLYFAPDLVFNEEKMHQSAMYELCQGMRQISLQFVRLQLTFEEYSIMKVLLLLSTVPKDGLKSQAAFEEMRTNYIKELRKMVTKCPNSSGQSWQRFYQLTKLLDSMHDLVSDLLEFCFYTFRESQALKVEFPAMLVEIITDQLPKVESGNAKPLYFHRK

CCOC(=O)/C=C(C)/C=C/C[C@@H](C)CCCC(C)C
outcome [1]: inactive | outcome [2]: inactive

O=C(OC1CCCCC1)c1ccccc1C(=O)OC1CCCCC1
outcome [1]: inactive | outcome [3]: inactive | outcome [2]: inactive | AC50 [4]: 23.9 µM (active) | AC50 [5]: 35 µM (active) | outcome [6]: inactive

CC(=O)[O][Hg][c]1ccccc1
AC50 [7]: 11.4 µM (active) | AC50 [3]: 29.1 µM (active) | outcome [2]: inactive | outcome [4]: inactive | outcome [5]: inactive | AC50 [8]: 1.86 µM (active) | AC50 [9]: 3.4 µM (active) | outcome [10]: inactive | outcome [11]: inactive

COP(=O)(OC)O/C(=C\Cl)c1cc(Cl)c(Cl)cc1Cl
outcome [1]: inactive | outcome [2]: inactive | outcome [4]: inactive | outcome [5]: inactive | AC50 [8]: 67.5 µM (active) | outcome [9]: inactive | outcome [12]: inactive

CC(C)OC(=O)Nc1ccccc1
outcome [1]: inactive | outcome [4]: inactive | outcome [5]: inactive

O=[N+]([O-])c1c(Cl)c(Cl)cc(Cl)c1Cl
outcome [1]: inactive

CCOP(=S)(OCC)Oc1nc(Cl)c(Cl)cc1Cl
outcome [1]: inactive | AC50 [4]: 70.6 µM (active) | AC50 [5]: 71.3 µM (active) | AC50 [9]: 78.9 µM (active) | AC50 [10]: 61.5 µM (active) | AC50 [11]: 58.9 µM (active)

C=CC(=O)OCCCCCC(C)C
outcome [1]: inactive | outcome [2]: inactive | outcome [4]: inactive | outcome [5]: inactive | outcome [8]: inactive | outcome [9]: inactive | outcome [10]: inactive | outcome [11]: inactive

ClCC(Cl)CCl
outcome [13]: inactive | outcome [1]: inactive

NNC(=S)NN
outcome [1]: inactive | outcome [2]: inactive | outcome [4]: inactive | outcome [5]: inactive | outcome [10]: inactive | outcome [11]: inactive

C[C@H]1CCCC(=O)CCC/C=C/c2cc(O)cc(O)c2C(=O)O1
AC50 [1]: 0.0119 µM (active) | AC50 [2]: 0.00245 µM (active) | AC50 [4]: 0.46 µM (active) | AC50 [5]: 0.291 µM (active) | outcome [8]: inactive | outcome [9]: inactive | AC50 [10]: 0.24 µM (active) | AC50 [11]: 0.0845 µM (active)
